HSF1 inhib: HSF1 inhibition | NIH3T3-HGL HSE-luciferase, MG132-induced, luminescence 8 h; stronger effect = lower value | hit rate 0.77% among 300,000 | AID 2098 | activity change, negative = inhibition, % at 7.5 µM (by protocol);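 active = more than half of replicate wells show activity change below -50%, luminescence cut by over half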;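 note: luciferase reports HSF-1 transcriptional activity via heat shock element; 0% = median of DMSO wells and -100% = zero luminescence signal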
Wnt bcat act: activates Wnt/beta-catenin signaling in a reporter cell assay | activator, plate reader | activation, % at 9.35 µM | hit rate 1.2% among 300,000; in the data active = activation above about 30%, passing the limit was not always enough;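 note: 0% = neutral control wells and 100% = positive control wells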
MITF act: MITF TRPM1 promoter activation in melanoma cells; SK-MEL-5 TRPM1-promoter luciferase, 24 h; % of positive control, neutral wells = 0; activation, % at 12.5 µM; hit rate 0.75% among 300,000; AID 588334;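 active = mean activation of at least 80% with every replicate also reaching 80%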;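 note: 0% = neutral control wells and 100% = parthenolide positive control wells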
HSF1 activator: increases HSF-1 driven luciferase reporter signal | NIH3T3-HGL HSF-1 luciferase reporter, MG132, 8 h; 100% = twice DMSO control signal | activation, % at 9 µM | hit rate 1.7% among 300,000 | AID 504408;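 active = mean replicate activation of at least 50% with a set share of replicates each reaching 50%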;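 note: 0% = median of the neutral control wells and 100% = twice that signal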
SMARCA2 act: activators of SMARCA2 function; AID 652017; hit rate 1% among 370,000; activation, % at 9.1 µM; MG213 cells, MMTV-luciferase reporter, dexamethasone, overnight; in the data active = activation above about 7.8%;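 note: 0% = vehicle wells and 100% = reference activator wells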
esBAF inh: blocks esBAF chromatin remodeling in mouse ES cells; Bmi1-luciferase knock-in reporter, 24 h; 100% = twice the neutral-well signal; reporter increase, % at 12.5 µM; hit rate 2% among 350,000; in the data active = activation above about 40%;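 note: 0% = median of the plate's neutral control wells and 100% = double that signal; a rise in the Bmi1 reporter signal indicates esBAF inhibition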
SMARCA2 conf: confirmation of SMARCA2 (BRM) function activators; MG213 cells, MMTV-luciferase with dexamethasone, luminescence, overnight; MG213 cells expressing E1A, Rb sequestered; DMSO wells 0%, reference activator 100%; shares compounds with SMARCA2 act; hit rate 30% among 3,500; activation, % at 9.1 µM;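 active = activation above its plate's cutoff, the mean activation of tested wells plus 3 SD, cut at about 7.9% in these data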
VP16 Luc act: GAL4-VP16 reporter activation counter-screen. shares compounds with SMARCA2 act. AID 686939. activation, % at 9.1 µM. hit rate 41% among 3,500. HEK293 GAL4-VP16 pG5luc reporter, luciferase luminescence; scaled: DMSO wells 0%, SAHA wells 100%;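 active = activation above the solvent-only control well mean plus 3 SD, averaged across control plates, cut at about 5.2% in these data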
An asterisk follows results filed as active. Compounds with a hit are over-represented: about 4.3% of the library has one in this group of screens.

O=C(C[C@@H]1C[C@H]2c3cc(NC(=O)Nc4ccccc4)ccc3O[C@H]2[C@H](CO)O1)NCc1ccccc1 was read as esBAF inh -1.
Screening CN(C)CCCn1c2c3ccccc3ccc2c2oc(=O)c3ccccc3c21 returned Wnt bcat act -4, MITF act -80, SMARCA2 act 12*, SMARCA2 conf 54* and VP16 Luc act 3.
C[C@H]1CN([C@@H](C)CO)C(=O)Cc2cc(NC(=O)Cc3cn(C)c4ccccc34)ccc2O[C@H]1CN(C)C(=O)Nc1ccccc1 was read as esBAF inh 2.
`CC(C)C(C)N(Cc1cccc(C(=O)O)c1)C(=O)c1ccc2ccccc2n1` (stereo not given) gave HSF1 inhib -3, Wnt bcat act -20, HSF1 activator 7, SMARCA2 act -2 and esBAF inh 5.
Screening COCC(=O)Nc1c(C(=O)Nc2cccc(OC)c2)oc2ccccc12 returned HSF1 inhib 1, Wnt bcat act inconclusive, MITF act 97*, HSF1 activator 10, SMARCA2 act 10*, esBAF inh 26, SMARCA2 conf 12* and VP16 Luc act 6.2*.
`CCNC(=O)C[C@H]1CC[C@@H]2[C@H](COc3ccc(NC(=O)C4CCOCC4)cc3C(=O)N2C)O1` gave esBAF inh -5.
`COc1ccc(/C=C/C(=O)NC(=S)Nc2ccc(S(=O)(=O)Nc3nccnc3OC)cc2)cc1` gave HSF1 inhib 0, Wnt bcat act 12, MITF act 0, HSF1 activator 8, SMARCA2 act 13*, SMARCA2 conf 1 and VP16 Luc act 1.
Screening COc1ccc(S(=O)(=O)NCc2cccnc2)cc1C(=O)N1CCCCC1 returned HSF1 inhib -6, Wnt bcat act -3, HSF1 activator 10, SMARCA2 act 9.8*, esBAF inh -4, SMARCA2 conf -1 and VP16 Luc act 1.
For COc1ccc(Cl)cc1-c1cc(C(=O)Nc2ccccc2)[nH]n1 the results were Wnt bcat act 0, SMARCA2 act 0 and esBAF inh 14.
For COc1ccc(NS(=O)(=O)NC(=O)c2c(C)n(C)c3ccccc23)cc1 the results were HSF1 inhib -28, Wnt bcat act 9, MITF act -4, HSF1 activator -23, SMARCA2 act 1 and esBAF inh -3.
For Cc1cccc(-n2nc(C)cc2N)c1 the results were HSF1 inhib -20, MITF act -1, HSF1 activator -16, SMARCA2 act -3 and esBAF inh 11.
Screening CCCn1c(CCC(=O)O)nc2cc(S(=O)(=O)N(CC)CC)ccc21 returned HSF1 inhib 0, Wnt bcat act -2, MITF act -2, HSF1 activator 3, SMARCA2 act 0 and esBAF inh -16.
For Cc1ccc2nc(-c3cccc(Br)c3)c(Cc3ccccc3)n2c1 the results were Wnt bcat act 22, SMARCA2 act 10*, esBAF inh 34, SMARCA2 conf 2 and VP16 Luc act 5.
For CC(C)(C)NC(=O)NCCc1ccccc1 the results were HSF1 inhib 5, Wnt bcat act -1, HSF1 activator 47, SMARCA2 act 9.9*, SMARCA2 conf 10* and VP16 Luc act 8.2*.
For Cc1cc(C)c2c(N)c3ccccc3nc2n1 the results were HSF1 inhib 3, Wnt bcat act -1, HSF1 activator 6, SMARCA2 act 19*, esBAF inh 3, SMARCA2 conf 30* and VP16 Luc act -1.
Screening C[C@H]1CN([C@@H](C)CO)C(=O)c2cc(NS(=O)(=O)c3ccc(F)cc3)ccc2O[C@@H]1CN(C)S(=O)(=O)c1cccs1 returned esBAF inh 0.
`OCC1OC(n2cnc3c(/C=C(\O)c4ccccc4)ncnc32)C(O)C1O` (stereo not given) gave Wnt bcat act -5, MITF act 0, SMARCA2 act 8.9*, SMARCA2 conf -2 and VP16 Luc act 3.

Screens as filed in PubChem BioAssay.
